{
  "source": "PubChem BioAssay (EPA / NIEHS)",
  "note": "Calls of active or inactive are those of the source. Rule for the calls: active = hit-call score of the fitted dose curve at least 0.9, where 1 is the maximum; inactive = score below 0.9.",
  "data": [
    {"read-out": "cysteine-aspartic acid protease (CASP8), CASP8 (gene 841)", "experiment": "LTEA_HepaRG_CASP8: Life Technologies and Expression Analysis (LTEA) Assay for cysteine-aspartic acid protease (CASP8) using HepaRG (AID 2283480)", "conditions": "mRNA level, 48 h; actives raise or lower the signal", "protocol": "LTEA_HepaRG is a cell based, multiplexed-readout assay that uses HepaRG, a human liver cell line, with measurements taken at 48 hours after chemical dosing on a 96-well plate.LTEA_HepaRG_CASP8 is one of 102 assay component(s) measured in the LTEA HepaRG cell culture assay. It is a marker of Cell proliferation, survival, death.Data from the assay component LTEA_HepaRG_CASP8 was analyzed into 1 endpoint. This assay endpoint, LTEA_HepaRG_CASP8, was analyzed with bidirectional fitting relative to DMSO as the negative control and baseline of activity. Using a type of inducible reporter, measures of mRNA induction for gain or loss-of-signal activity can be used to understand regulation of transcription factor activity. To generalize the intended target to other relatable targets, this assay endpoint is annotated to the protease intended target family, where the subfamily is cysteine protease.\nA total of 1060 chemcials from the ToxCast library were tested in eight-point concentration-response experiments. Cell culture and cytotoxicity assays were conducted at Thermo Fisher Scientific's Custom Services facility (Madison, WI). A single lot of human HepaRG cells (Thermo Fisher Scientific, Frederick, MD) was used for the cell culture experiments. 96-well format collagen type I coated plates of human HepaRG cells were prepared using established methods. Briefly, cryopreserved HepaRG cells were thawed, plated at a density of approximately 100,000 cells/well in HepaRG Thaw, Plate, and General Purpose media (HPRG770, Thermo Fisher Scientific), and incubated for 48 hours. 0.5% DMSO was selected as vehicle control to balance the requisite need of DMSO in HepaRG cultures to maintain differentiation (for example, baseline metabolism, proportions of hepatocytes vs. cholangiocytes), while enabling further hepatic receptor pathway activation (for example, PXR and CAR) in response to chemical exposure. 48 hours after plating, the culture medium was replaced with HepaRG Serum-Free Incudtion Media. Cells were exposed to each test chemical in duplicate and maintained in CO2 incubators for another 48 hours. Chemical plates were thawed to room temperature and 200x concentrations of treatment groups were prepared. 8-point conentration-reponse curves were made with the highest exposure at 100 uM, followed by half-log dilutions, all in 0.5% DMSO. Each test plate contained variouse controls, induction positive controls (1mM phenobarbital), cytotoxicity positive controls ([…] aflatoxin B1), vehicle controls (0.5% DMSO), and total lysis controls (0.5% DMSO). Cell morphology images were taken using an Essen IncuCyte FLR automated microscope, with six 96-well plates imaged in about 24 minutes. Images were captured and exported and JPEG files. Spent culture media was transfered to black-well plates for the LDH assay, and remaining media was sorted at -80 C for later use. Cells were treated with RLT buffer and frozen until shipped for gene expression analysis. Total RNA was isolated from the cell suspension in 75 uL of Buffer RLT (Qiagen, Germantown, MD 20874) by Quintiles/Expression Analysis (Durham, NC) using a custom isolation procedure. Total RNA from each plate well was transferred to a preamplification plate. Fluidigm's 96.96 Dynamic ArrayTM (Fluidigm, Amsterdam, the Netherlands) technology was used for gene expression analyses by quantitative reverse transcription polymerase chain reaction (qRT-PCR, performed by Quintiles/Expression Analysis, Durham, NC)89. Standard TaqManTM Assays (Applied Biosystems/ThermoFisher Scientific, Foster City, CA) were used to assess the expression of 93 genes selected based on their selectivity and sensitivity to important hepatic receptors known to be modulated by environmental chemicals; importance in human hepatocyte functionality; and hepatotoxicity. […]", "values": [
      {"smiles": "CO/C=C(/C(=O)OC)c1ccccc1COc1cccc(C(F)(F)F)n1", "outcome": "inactive"},
      {"smiles": "O=C(O)C(F)(F)C(F)(F)C(F)(F)C(F)(F)C(F)(F)C(F)(F)C(F)(F)C(F)(F)C(F)(F)F", "AC50": "86 µM (active)"},
      {"smiles": "CCOC(=O)C(O)(c1ccc(Cl)cc1)c1ccc(Cl)cc1", "outcome": "inactive"},
      {"smiles": "CC(C)(c1ccccc1)c1ccc(O)cc1", "outcome": "inactive"},
      {"smiles": "Clc1ccc(C(c2ccccc2Cl)C(Cl)(Cl)Cl)cc1", "note": "(stereo not given)", "outcome": "inactive"},
      {"smiles": "N#Cc1ccc(N(CC(N)=O)CC(F)(F)F)cc1C(F)(F)F", "outcome": "inactive"},
      {"smiles": "c1cc2ccc3cccc4ccc(c1)c2c34", "outcome": "inactive"},
      {"smiles": "O=C(O)C(F)(F)C(F)(F)C(F)(F)C(F)(F)C(F)(F)C(F)(F)C(F)(F)C(F)(F)F", "outcome": "inactive"},
      {"smiles": "Cc1cc2c3c(c1)C(c1ccccc1)=N[C@@H](NC(=O)c1ccncc1)C(=O)N3CC2", "outcome": "inactive"},
      {"smiles": "C[C@]12CCC(=O)C=C1CC[C@@H]1[C@@H]2CC[C@@]2(C)[C@H]1CC[C@]2(C)O", "outcome": "inactive"},
      {"smiles": "CCOCCOC(C)=O", "outcome": "inactive"},
      {"smiles": "O=S(=O)(O)C(F)(F)C(F)(F)C(F)(F)C(F)(F)F", "outcome": "inactive"},
      {"smiles": "Nc1ccc(-c2ccc(N)cc2)cc1", "outcome": "inactive"},
      {"smiles": "ClC(Cl)=C(c1ccc(Cl)cc1)c1ccc(Cl)cc1", "outcome": "inactive"},
      {"smiles": "CCCN(CCC)N=O", "outcome": "inactive"},
      {"smiles": "CCC(C)(c1ccc(O)cc1)c1ccc(O)cc1", "outcome": "inactive"},
      {"smiles": "CCCCCCCCOC(=O)c1ccccc1C(=O)OCCCCCCCC", "outcome": "inactive"},
      {"smiles": "O=S(=O)(O)C(F)(F)C(F)(F)C(F)(F)C(F)(F)C(F)(F)C(F)(F)F", "outcome": "inactive"},
      {"smiles": "O=C(N[C@H]1CN2CCC1CC2)c1cc2ccoc2cn1", "outcome": "inactive"},
      {"smiles": "ClC1=C(Cl)[C@]2(Cl)[C@@H]3[C@@H](Cl)[C@H]4O[C@H]4[C@@H]3C1(Cl)C2(Cl)Cl", "outcome": "inactive"},
      {"smiles": "COS(=O)(=O)OC", "outcome": "inactive"},
      {"smiles": "O=C(O)C(F)(F)C(F)(F)C(F)(F)C(F)(F)C(F)(F)F", "outcome": "inactive"},
      {"smiles": "Cc1ccccc1CO[C@@H]1C[C@@]2(C(C)C)CC[C@]1(C)O2", "outcome": "inactive"},
      {"smiles": "CC(C)(O)C(=O)Nc1ccc([N+](=O)[O-])c(C(F)(F)F)c1", "AC50": "0.0142 µM (active)"},
      {"smiles": "ClC1=C(Cl)[C@]2(Cl)[C@@H]3[C@@H]4C[C@@H]([C@H]5O[C@@H]45)[C@@H]3[C@@]1(Cl)C2(Cl)Cl", "outcome": "inactive"},
      {"smiles": "CCC(=O)O[C@H]1CC[C@H]2[C@@H]3CCC4=CC(=O)CC[C@]4(C)[C@H]3CC[C@]12C", "outcome": "inactive"},
      {"smiles": "CCCCCCOC(=O)c1ccccc1C(=O)OCCCCCC", "outcome": "inactive"},
      {"smiles": "NS(=O)(=O)C(F)(F)C(F)(F)C(F)(F)C(F)(F)C(F)(F)C(F)(F)C(F)(F)C(F)(F)F", "AC50": "12.9 µM (active)"},
      {"smiles": "O=C(NC(=O)c1c(F)cccc1F)Nc1cc(Cl)c(OC(F)(F)C(F)F)c(Cl)c1", "outcome": "inactive"},
      {"smiles": "CC(C)C(=O)OCC(C)(C)C(OC(=O)C(C)C)C(C)C", "note": "(stereo not given)", "outcome": "inactive"},
      {"smiles": "CC(c1ccc(O)cc1)(c1ccc(O)cc1)c1ccc(O)cc1", "outcome": "inactive"},
      {"smiles": "CCC(C)(CC)c1cc(NC(=O)c2c(OC)cccc2OC)on1", "outcome": "inactive"},
      {"smiles": "CC#Cc1cc(C)nc(Nc2ccccc2)n1", "outcome": "inactive"},
      {"smiles": "c1ccc(-c2ccccc2)cc1", "outcome": "inactive"},
      {"smiles": "Cc1ccc(O)c(C)c1", "outcome": "inactive"},
      {"smiles": "CCOP(=S)(OCC)SCSC(C)(C)C", "outcome": "inactive"},
      {"smiles": "CN(C)CCO", "outcome": "inactive"},
      {"smiles": "Clc1ccc(C(Cl)(Cl)Cl)cc1", "outcome": "inactive"},
      {"smiles": "CCCCCCCCCC[N+](C)(C)CCCCCCCCCC", "outcome": "inactive"},
      {"smiles": "Oc1c(Cl)c(Cl)c(Cl)c(Cl)c1Cl", "AC50": "6.64 µM (active)"}
    ]}
  ]
}
